# Measured values reported in paper PMC11006913.
# Changes are numbered by the printed parent chain.
# Assays:
# Experiment in all cases: PBM; 200 nM protein, PBS
# Details in all cases: dsDNA, one strand shown
# [1] = molecular target: HOXA7 (Homo sapiens, UniProt P31268 116-202)
# [2] = molecular target: HOXA7 (Homo sapiens, UniProt P31268 116-202, W177C)
# [3] = molecular target: MSX2 (Homo sapiens, UniProt P35548 130-214, R199I)
# [4] = molecular target: MSX2 (Homo sapiens, UniProt P35548 130-214)
# Sequence of MSX2 (Homo sapiens, UniProt P35548 130-214) (P35548 130-214): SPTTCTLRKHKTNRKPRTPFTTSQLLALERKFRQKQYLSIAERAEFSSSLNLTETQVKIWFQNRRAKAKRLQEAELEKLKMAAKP
# [5] = molecular target: MSX2 (Homo sapiens, UniProt P35548 130-214, F161Y)
# Sequence of MSX2 (Homo sapiens, UniProt P35548 130-214, F161Y) (P35548 130-214 F161Y): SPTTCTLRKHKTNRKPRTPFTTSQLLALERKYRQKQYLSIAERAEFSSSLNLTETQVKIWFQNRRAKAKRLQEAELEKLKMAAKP
# [6] = molecular target: PROP1 (Homo sapiens, UniProt O75360 56-141)
# Sequence of PROP1 (Homo sapiens, UniProt O75360 56-141) (O75360 56-141): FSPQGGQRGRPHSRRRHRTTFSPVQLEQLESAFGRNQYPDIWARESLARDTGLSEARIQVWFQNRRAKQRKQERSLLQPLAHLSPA
# [7] = molecular target: PROP1 (Homo sapiens, UniProt O75360 56-141, R99H)
# Sequence of PROP1 (Homo sapiens, UniProt O75360 56-141, R99H) (O75360 56-141 R99H): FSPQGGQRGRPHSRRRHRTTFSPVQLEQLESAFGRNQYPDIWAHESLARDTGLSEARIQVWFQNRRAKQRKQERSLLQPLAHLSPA
# [8] = molecular target: PROP1 (Homo sapiens, UniProt O75360 56-141, F88S)
# Sequence of PROP1 (Homo sapiens, UniProt O75360 56-141, F88S) (O75360 56-141 F88S): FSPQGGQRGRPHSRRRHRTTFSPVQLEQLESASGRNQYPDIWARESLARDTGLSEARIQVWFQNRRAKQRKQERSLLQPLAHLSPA
# [9] = molecular target: T1, PAX4 (Homo sapiens, UniProt O43316 9-242, R200K)
# T1 sequence: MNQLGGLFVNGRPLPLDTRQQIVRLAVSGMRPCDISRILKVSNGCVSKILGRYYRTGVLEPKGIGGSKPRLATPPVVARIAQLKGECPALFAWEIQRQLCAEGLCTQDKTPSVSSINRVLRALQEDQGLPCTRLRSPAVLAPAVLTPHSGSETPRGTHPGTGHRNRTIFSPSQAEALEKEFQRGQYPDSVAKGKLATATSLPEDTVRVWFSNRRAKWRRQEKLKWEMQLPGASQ
# [10] = molecular target: T2, PAX4 (Homo sapiens, UniProt O43316 9-242)
# T2 sequence: T1 sequence with K192R
# [11] = molecular target: T3, PAX4 (Homo sapiens, UniProt O43316 9-242, R200Q)
# T3 sequence: T1 sequence with K192Q
# [12] = molecular target: T4, PAX4 (Homo sapiens, UniProt O43316 9-242, F177V)
# T4 sequence: T1 sequence with F169V, K192R
# [13] = molecular target: HOXD13 (Homo sapiens, UniProt P35453 263-343, T313R)
# Sequence of HOXD13 (Homo sapiens, UniProt P35453 263-343, T313R) (P35453 263-343 T313R): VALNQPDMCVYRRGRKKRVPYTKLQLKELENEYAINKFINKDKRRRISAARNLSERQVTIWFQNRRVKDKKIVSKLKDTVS
# [14] = molecular target: HOXD13 (Homo sapiens, UniProt P35453 263-343)
# Sequence of HOXD13 (Homo sapiens, UniProt P35453 263-343) (P35453 263-343): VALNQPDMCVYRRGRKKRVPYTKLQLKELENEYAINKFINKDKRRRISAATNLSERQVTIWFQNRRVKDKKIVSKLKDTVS
# [15] = molecular target: HOXC10 (Homo sapiens, UniProt Q9NYD6 254-340, K271E)
# Sequence of HOXC10 (Q9NYD6 254-340 K271E): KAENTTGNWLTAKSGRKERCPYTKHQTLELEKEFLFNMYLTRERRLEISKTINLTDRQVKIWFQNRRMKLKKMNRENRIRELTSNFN
# [16] = molecular target: HOXD13 (Homo sapiens, UniProt P35453 263-343, T313A)
# Sequence of HOXD13 (Homo sapiens, UniProt P35453 263-343, T313A) (P35453 263-343 T313A): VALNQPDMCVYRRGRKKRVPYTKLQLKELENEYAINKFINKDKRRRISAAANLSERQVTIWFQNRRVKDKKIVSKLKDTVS
# [17] = molecular target: ALX1 (Homo sapiens, UniProt Q15699 118-204, L144V)
# Sequence of ALX1 (Homo sapiens, UniProt Q15699 118-204, L144V) (Q15699 118-204 L144V): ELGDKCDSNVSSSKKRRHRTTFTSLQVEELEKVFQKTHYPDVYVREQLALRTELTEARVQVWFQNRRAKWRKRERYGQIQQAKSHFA
# [18] = molecular target: ALX1 (Homo sapiens, UniProt Q15699 118-204, L144R)
# Sequence of ALX1 (Homo sapiens, UniProt Q15699 118-204, L144R) (Q15699 118-204 L144R): as the sequence (Q15699 118-204 L144V) above, with V27R counted along it
# [19] = molecular target: T5, PAX4 (Homo sapiens, UniProt O43316 9-242, F177Y)
# T5 sequence: T1 sequence with F169Y, K192R
# [20] = molecular target: VAX1 (Homo sapiens, UniProt Q5SQQ9 86-172)
# Sequence of VAX1 (Homo sapiens, UniProt Q5SQQ9 86-172) (Q5SQQ9 86-172): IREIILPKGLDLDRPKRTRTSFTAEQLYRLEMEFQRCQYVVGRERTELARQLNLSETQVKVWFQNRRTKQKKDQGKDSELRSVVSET
# [21] = molecular target: VAX1 (Homo sapiens, UniProt Q5SQQ9 86-172, T142I)
# Sequence of VAX1 (Homo sapiens, UniProt Q5SQQ9 86-172, T142I) (Q5SQQ9 86-172 T142I): as the sequence (Q5SQQ9 86-172) above, with T57I counted along it
# [22] = molecular target: T6, PAX4 (Homo sapiens, UniProt O43316 9-242, R227W)
# T6 sequence: T1 sequence with K192R, R219W
# [23] = molecular target: ALX1 (Homo sapiens, UniProt Q15699 118-204)
# Sequence of ALX1 (Homo sapiens, UniProt Q15699 118-204) (Q15699 118-204): as the sequence (Q15699 118-204 L144V) above, with V27L counted along it
# [24] = molecular target: VAX1 (Homo sapiens, UniProt Q5SQQ9 86-172, K157R)
# Sequence of VAX1 (Homo sapiens, UniProt Q5SQQ9 86-172, K157R) (Q5SQQ9 86-172 K157R): as the sequence (Q5SQQ9 86-172) above, with K72R counted along it
# [25] = molecular target: HOXA2 (Homo sapiens, UniProt O43364 129-215, R185T)
# Sequence of HOXA2 (Homo sapiens, UniProt O43364 129-215, R185T) (O43364 129-215 R185T): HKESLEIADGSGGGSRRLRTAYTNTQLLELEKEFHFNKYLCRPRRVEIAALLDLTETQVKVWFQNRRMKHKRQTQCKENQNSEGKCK
# [26] = molecular target: HOXA2 (Homo sapiens, UniProt O43364 129-215, R185K)
# Sequence of HOXA2 (Homo sapiens, UniProt O43364 129-215, R185K) (O43364 129-215 R185K): as the sequence (O43364 129-215 R185T) above, with T57K counted along it
# [27] = molecular target: HOXA2 (Homo sapiens, UniProt O43364 129-215, Y150S)
# Sequence of HOXA2 (Homo sapiens, UniProt O43364 129-215, Y150S) (O43364 129-215 Y150S): as the sequence (O43364 129-215 R185T) above, with Y22S, T57R counted along it
# [28] = molecular target: HOXA2 (Homo sapiens, UniProt O43364 129-215)
# Sequence of HOXA2 (Homo sapiens, UniProt O43364 129-215) (O43364 129-215): as the sequence (O43364 129-215 R185T) above, with T57R counted along it
# Sequence of MSX2 (Homo sapiens, UniProt P35548 130-214, R199I) (P35548 130-214 R199I): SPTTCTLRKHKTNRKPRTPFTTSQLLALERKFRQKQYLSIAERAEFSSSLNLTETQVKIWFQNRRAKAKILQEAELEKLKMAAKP
# Sequence of HOXA7 (Homo sapiens, UniProt P31268 116-202) (P31268 116-202): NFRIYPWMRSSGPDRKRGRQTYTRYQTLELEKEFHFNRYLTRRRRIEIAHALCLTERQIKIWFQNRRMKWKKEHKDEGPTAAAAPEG
# Sequence of HOXA7 (Homo sapiens, UniProt P31268 116-202, W177C) (P31268 116-202 W177C): as the sequence (P31268 116-202) above, with W62C counted along it
sequence,measurement,setting,value
GGCGGTCA,binding signal,[1],"8.58 upbm affinity estimate (log intensity, higher = more binding, comparable within an allelic series)"
same,binding signal,[2],"8.5 upbm affinity estimate (log intensity, higher = more binding, comparable within an allelic series)"
CGGTGTCC,binding signal,[1],"8.41 upbm affinity estimate (log intensity, higher = more binding, comparable within an allelic series)"
same,binding signal,[3],"9.36 upbm affinity estimate (log intensity, higher = more binding, comparable within an allelic series)"
same,binding signal,[4],"9.29 upbm affinity estimate (log intensity, higher = more binding, comparable within an allelic series)"
same,binding signal,[5],"9.3 upbm affinity estimate (log intensity, higher = more binding, comparable within an allelic series)"
same,binding signal,[2],"8.4 upbm affinity estimate (log intensity, higher = more binding, comparable within an allelic series)"
CAGTGCGG,binding signal,[1],"8.54 upbm affinity estimate (log intensity, higher = more binding, comparable within an allelic series)"
same,binding signal,[6],"6.84 upbm affinity estimate (log intensity, higher = more binding, comparable within an allelic series)"
same,binding signal,[7],"6.82 upbm affinity estimate (log intensity, higher = more binding, comparable within an allelic series)"
same,binding signal,[8],"6.73 upbm affinity estimate (log intensity, higher = more binding, comparable within an allelic series)"
same,binding signal,[2],"8.37 upbm affinity estimate (log intensity, higher = more binding, comparable within an allelic series)"
GATTACAC,binding signal,[1],"9.6 upbm affinity estimate (log intensity, higher = more binding, comparable within an allelic series)"
same,binding signal,[9],"10.9 upbm affinity estimate (log intensity, higher = more binding, comparable within an allelic series)"
same,binding signal,[10],"11.2 upbm affinity estimate (log intensity, higher = more binding, comparable within an allelic series)"
same,binding signal,[11],"11 upbm affinity estimate (log intensity, higher = more binding, comparable within an allelic series)"
same,binding signal,[12],"10.3 upbm affinity estimate (log intensity, higher = more binding, comparable within an allelic series)"
same,binding signal,[2],"8.73 upbm affinity estimate (log intensity, higher = more binding, comparable within an allelic series)"
ATATAAAA,binding signal,[1],"9.79 upbm affinity estimate (log intensity, higher = more binding, comparable within an allelic series)"
same,binding signal,[13],"10.9 upbm affinity estimate (log intensity, higher = more binding, comparable within an allelic series)"
same,binding signal,[14],"11.8 upbm affinity estimate (log intensity, higher = more binding, comparable within an allelic series)"
same,binding signal,[15],"11.3 upbm affinity estimate (log intensity, higher = more binding, comparable within an allelic series)"
same,binding signal,[16],"11.7 upbm affinity estimate (log intensity, higher = more binding, comparable within an allelic series)"
same,binding signal,[2],"8.84 upbm affinity estimate (log intensity, higher = more binding, comparable within an allelic series)"
CCTGGTCC,binding signal,[1],"8.3 upbm affinity estimate (log intensity, higher = more binding, comparable within an allelic series)"
same,binding signal,[9],"9.07 upbm affinity estimate (log intensity, higher = more binding, comparable within an allelic series)"
same,binding signal,[10],"9.15 upbm affinity estimate (log intensity, higher = more binding, comparable within an allelic series)"
same,binding signal,[3],"9.44 upbm affinity estimate (log intensity, higher = more binding, comparable within an allelic series)"
same,binding signal,[17],"6.39 upbm affinity estimate (log intensity, higher = more binding, comparable within an allelic series)"
same,binding signal,[11],"9.31 upbm affinity estimate (log intensity, higher = more binding, comparable within an allelic series)"
same,binding signal,[18],"6.31 upbm affinity estimate (log intensity, higher = more binding, comparable within an allelic series)"
same,binding signal,[12],"9.26 upbm affinity estimate (log intensity, higher = more binding, comparable within an allelic series)"
same,binding signal,[4],"9.47 upbm affinity estimate (log intensity, higher = more binding, comparable within an allelic series)"
same,binding signal,[19],"9.15 upbm affinity estimate (log intensity, higher = more binding, comparable within an allelic series)"
same,binding signal,[20],"7.22 upbm affinity estimate (log intensity, higher = more binding, comparable within an allelic series)"
same,binding signal,[5],"9.52 upbm affinity estimate (log intensity, higher = more binding, comparable within an allelic series)"
same,binding signal,[21],"7.32 upbm affinity estimate (log intensity, higher = more binding, comparable within an allelic series)"
same,binding signal,[22],"9.31 upbm affinity estimate (log intensity, higher = more binding, comparable within an allelic series)"
same,binding signal,[2],"8.35 upbm affinity estimate (log intensity, higher = more binding, comparable within an allelic series)"
same,binding signal,[23],"6.34 upbm affinity estimate (log intensity, higher = more binding, comparable within an allelic series)"
same,binding signal,[24],"7.26 upbm affinity estimate (log intensity, higher = more binding, comparable within an allelic series)"
GACCCTGC,binding signal,[1],"8.54 upbm affinity estimate (log intensity, higher = more binding, comparable within an allelic series)"
same,binding signal,[25],"7.03 upbm affinity estimate (log intensity, higher = more binding, comparable within an allelic series)"
same,binding signal,[3],"9.48 upbm affinity estimate (log intensity, higher = more binding, comparable within an allelic series)"
same,binding signal,[26],"10.3 upbm affinity estimate (log intensity, higher = more binding, comparable within an allelic series)"
same,binding signal,[4],"9.31 upbm affinity estimate (log intensity, higher = more binding, comparable within an allelic series)"
same,binding signal,[5],"9.36 upbm affinity estimate (log intensity, higher = more binding, comparable within an allelic series)"
same,binding signal,[27],"10.5 upbm affinity estimate (log intensity, higher = more binding, comparable within an allelic series)"
same,binding signal,[2],"8.43 upbm affinity estimate (log intensity, higher = more binding, comparable within an allelic series)"
same,binding signal,[28],"6.79 upbm affinity estimate (log intensity, higher = more binding, comparable within an allelic series)"
